DAX1 inh-1: blocks DAX1 repression of SF-1 activated StAR promoter; HEK293T StAR-luciferase reporter, SF-1/DAX-1 repression relief; inhibition, % at 6.8 µM; hit rate 1.1% among 370,000;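 active means inhibition above the mean over all tested compounds plus 3 SD, cut at about 3.6% in these data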;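 further: higher inhibition means more luminescence from relief of DAX-1 repression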
DAX1 inh-2: NR0B1 (DAX1) inhibition | P51843 | HEK293 Gal4-DAX1 luciferase reporter, luminescence | inhibition, % at 6.75 µM | hit rate 0.99% among 340,000;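 active means inhibition above the mean over all tested compounds plus 3 SD, cut at about 4.2% in these data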;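 further: inhibition shows as a rise in luminescence from relieved DAX1 repression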
Target sequence (P51843 207-470 limits assumed): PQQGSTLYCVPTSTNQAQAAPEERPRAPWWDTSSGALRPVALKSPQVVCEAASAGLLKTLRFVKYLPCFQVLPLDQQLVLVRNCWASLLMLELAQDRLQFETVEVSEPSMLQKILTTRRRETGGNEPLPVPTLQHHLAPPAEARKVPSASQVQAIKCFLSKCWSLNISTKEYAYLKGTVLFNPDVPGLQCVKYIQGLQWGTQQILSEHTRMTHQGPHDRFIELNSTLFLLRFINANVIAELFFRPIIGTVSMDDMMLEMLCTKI
SMARCA2 activ: increases SMARCA2 function in MMTV reporter cells; MG213 cells, MMTV-luciferase reporter, dexamethasone, overnight; activation, % at 9.1 µM; hit rate 1% among 370,000; AID 652017; in the data active means activation above about 7.8%
hcDAF-12 act: activates DAF-12 receptor from parasite H. contortus. activation, % at 6.8 µM. hit rate 1.4% among 370,000. AID 652067. HEK293 hcDAF-12 lit1-tk-luc reporter, luminescence; 0% DMSO, 100% Δ7-dafachronic acid;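 active means activation above the mean of all tested compounds plus 3 SD, cut at about 5.5% in these data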
hgDAF-12 ag: activates the H. glycines DAF-12 receptor ligand-binding domain | hit rate 1.8% among 370,000 | activation, % at 6.8 µM | HEK293 GAL4-hgDAF12 UAS-luciferase reporter, agonist luminescence; normalized to butyrate control;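 active means activation above a cutoff set at the mean of all screened compounds plus 3 SD, cut at about 10% in these data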
ssDAF-12 act: activates DAF-12 receptor from parasite S. stercoralis; HEK293 ssDAF-12/GRIP1 lit1-tk-luc reporter, luminescence; % of 3 µM dafachronic acid response; hit rate 1% among 370,000; activation, % at 6.8 µM;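 active means activation above the mean over all tested compounds plus 3 SD, cut at about 0.9% in these data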
A number is an active result; - = inactive; . = no result given. In the library only some 4.8% were active in any assay of this set; here they are far more common.

SMILES | DAX1 inh-1 | DAX1 inh-2 | SMARCA2 activ | hcDAF-12 act | hgDAF-12 ag | ssDAF-12 act
Cc1ccc(N2C(=O)CC(N3CCN(c4ccccn4)CC3)C2=O)cc1 (configuration not stated) | - | - | - | - | - | -
COc1ccc(-c2noc(-c3cccc(Cl)c3)n2)cc1OC | - | - | - | - | - | -
Nc1ccc(N=Nc2ccccc2)cc1[N+](=O)[O-] | - | - | - | 5.6 | 12 | 3.0
COc1ccc(C(=O)Nc2ccc(N3CCN(C)CC3)cc2)cc1OC | - | - | - | - | - | -
Cc1ccccc1NC(=O)Cc1c[nH]c2ccccc12 | - | - | - | - | - | 1.0
CN(C(=O)c1ccccc1OCc1ccc(Cl)cc1)c1ccccc1 | - | - | - | - | - | -
O=C(CCC(=O)NC1CC1)Nc1nnc(C2CCCCC2)s1 | - | - | - | - | - | -
Cc1ccc(S(=O)(=O)N2CCC(C(=O)Nc3nnc(-c4ccc(F)cc4)s3)CC2)cc1 | - | - | - | 6.5 | - | -
Cc1cccc(C(=O)NNC(=O)c2cccc(C)c2)c1 | - | - | - | - | - | -
O=C(CSc1ncccn1)Nc1ccc2[nH]c(=O)[nH]c2c1 | - | - | - | - | - | -
Cc1occc1C(=O)NNC(=O)Nc1ccc(F)cc1F | - | - | - | - | - | -
CCN(C(=O)CSc1ncn[nH]1)C1CCCCC1 | - | - | - | - | - | -
C=CCSc1nc(C)c(CC(=C)C)c(=O)[nH]1 | - | - | - | - | - | -
Cc1nc2cc(Cl)ccc2n1-c1ccccc1 | - | - | - | - | - | -
CC(C)CC(NC(=O)c1ccccc1)C(=O)OCC(=O)Nc1ccc(S(N)(=O)=O)cc1 (configuration not stated) | - | 4.5 | - | - | - | -
CCN(CC)CCN(Cc1cc2ccc(C)cc2[nH]c1=O)C(=S)Nc1ccccc1C(=O)OC | - | - | - | - | - | -
CCCS(=O)(=O)N1CCC(C(=O)Oc2ccc(OC)cc2)CC1 | - | - | - | - | - | -
O=C(COC(=O)C1CCN(c2ccc(C(F)(F)F)cn2)CC1)Nc1ccc(Cl)cc1 | - | - | - | - | - | -
CCOc1ccc(Cn2ccnc2)cc1[N+](=O)[O-] | - | - | 12.6 | - | - | -
O=[N+]([O-])c1ccc(/C=C/c2ccc3cccc([N+](=O)[O-])c3n2)cc1 | - | - | - | - | - | -
Nc1nc(-c2ccccc2)c(CC(=O)O)s1 | - | - | - | - | - | -
Fc1ccc(-c2nc3c4ccccc4ccn3c2Cc2cccc(F)c2)cc1 | - | . | - | 5.6 | - | -
O=C(Nc1ccc2oc(-c3ccncc3)nc2c1)c1ccc2c(c1)OCCO2 | - | 5.7 | - | - | - | -
Fc1ccccc1CSc1ncnc2c1ncn2C1CCCO1 (configuration not stated) | - | - | - | - | - | -
Fc1ccc(-c2nc3c4ccccc4ccn3c2Cc2ccccc2)cc1 | - | - | - | - | - | 1.6
SMILES | DAX1 inh-1 | DAX1 inh-2 | SMARCA2 activ | hcDAF-12 act | hgDAF-12 ag | ssDAF-12 act
COc1ccc(C(=O)COC(=O)c2n[nH]c3ccccc23)c(OC)c1 | 4.2 | - | - | - | 12 | -
Cc1nnc(SCC(=O)N(C)c2ccccc2)n1-n1cccc1 | . | 4.7 | . | . | . | .
FC(F)(F)c1ccccc1Cc1c(-c2ccc(Cl)cc2)nc2c3ccccc3ccn12 | - | . | - | - | - | 1.8
CCOC(=O)c1sc(NC(=O)COc2ccc3c(c2)OCO3)nc1C | - | - | - | - | - | -
CCOC(=O)C1CCCN(C(=O)c2ccc3oc(Cc4ccccc4)nc3c2)C1 (configuration not stated) | - | - | - | - | 11 | -
COc1ccccc1NC(=O)N(C)C[C@@H]1OCc2cn(nn2)CCCC(=O)N([C@@H](C)CO)C[C@H]1C | - | - | - | - | - | 0.9
Cn1cc(CCNC(=O)CCc2nnc(CCCCc3ccccc3)o2)cn1 | - | - | - | - | 12 | -
COC(=O)[C@@]1(C)[C@H]2C(=O)N(C)C(=O)[C@H]2[C@H]2CN=C(SCC(=O)c3ccccc3)N21 | - | - | - | - | - | -
Cc1cc(N2CCC(C(=O)NC3CCCCC3)CC2)nc(-c2ccccc2)n1 | - | - | - | - | - | -
Cc1cc(NS(=O)(=O)c2ccc(NC(=S)NCc3ccccc3)cc2)no1 | - | 6.5 | - | - | - | -
CN1N=C(C(C)(C)C)CSC1=Nc1ccc(F)cc1 | - | - | - | - | - | -
Cc1ccc(C(=O)N/N=C/c2cc(Br)ccc2O)cn1 | - | - | - | - | - | -
Cc1ccc(NC(=S)NCc2ccccc2)cc1C | - | - | - | - | - | -
Cc1cccn2c(=O)c3cc(C(=O)NCCN4CCOCC4)c(=N)n(CCCN4CCOCC4)c3nc12 | - | - | - | - | - | -
Nc1nc(N)nc(-c2cc(F)ccc2O)n1 | - | - | 7.9 | - | - | -
COc1cc(/C=N/NC(=O)C(Cc2c[nH]c3ccccc23)NC(=O)OCC(C)C)cc([N+](=O)[O-])c1OCc1ccccc1 (configuration not stated) | - | 5.2 | - | - | - | -
Cc1ccc(S(=O)(=O)NC(=NCC(=O)O)c2ccccc2)cc1 | - | - | - | - | - | 1.1
COc1ccccc1/C=C/C=N/NC(=O)c1ccccn1 | 4.1 | - | - | - | 13 | -
Cc1ccc(CNC(=O)c2cc3c(-c4ccc(Cl)cc4)nn(C)c3s2)o1 | - | - | - | - | - | 1.6
Cc1occc1C(=O)NNC(=S)Nc1ccccc1C(F)(F)F | - | - | - | - | 13 | -
O=C(NC(=S)Nc1ccc(F)cc1)C1CCCCC1 | - | - | - | - | - | -
O=C(CCC(=O)CCN1CCCCC1)CCN1CCCCC1 | - | - | - | - | - | -
O=C1CCCC/C1=C\Nc1ccc(Cl)cn1 | - | 4.3 | - | - | - | -
O=c1c2cc3cc(Cl)ccc3nc2ncn1N1CCCCC1 | - | . | - | - | - | 0.9
O=C(Nc1ccc2c(c1)OCO2)Nc1ccccn1 | - | - | - | - | 12 | -
COc1ccc(/C=N/NC(=O)c2ccccc2OC)cc1COc1ccc(C)cc1 | - | - | - | 5.6 | - | -
O=C(c1ccccc1)c1ccc2nc[nH]c2c1 | - | - | - | 6.3 | - | -
CCOC(=O)c1ccc(N/C=C/C(=O)c2ccc(OC)c(OC)c2)cc1 | - | - | - | - | - | -
Cc1cc(NC(=O)COC(=O)C2CC(=O)N(c3ccc(Br)cc3)C2)no1 (configuration not stated) | - | - | - | - | - | -
